# According to PubChem BioAssay (NCATS):
# Results filed as inconclusive are left out. Calls of active or inactive are those of the source. The call rests on the fitted dose curve; in most records, active means well fitted inhibition curve with a large enough effect; inconclusive means small, poorly fitted or top-dose-only effect; inactive means no such curve, though single readings can be large or run the other way.
# Experiment: qHTS for Inhibitors of the Aldehyde Dehydrogenase Family (ALDH1A2, ALDH1A3, ALDH2, ALDH3A1) (AID 2061307); further: nearly all actives have a fitted effect of over 50% in size; on Potency: test system not described further here
# Conditions: ALDH inhibition qHTS; series mostly up to 50.3 µM; activity change, negative = inhibition: at the top concentration
# On the % scale 0 is the no-effect control and ±100 the full control effect; potency means the concentration at half of the fitted maximal effect.
SMILES,"activity change, negative = inhibition",Potency
NCC(=O)Nc1cccc(-c2nn3c(=O)cc(N4CCNCC4)nc3s2)c1,69.7% (inactive),–
CN1CCN(CC(=O)N2c3ccc(S(=O)(=O)NCCNC(=O)OC(C)(C)C)cc3C(=O)Nc3cccnc32)CC1,-20.5% (inactive),–
O=C(O)c1ccc(-n2[nH]c(-c3ccccc3)cc2=O)cc1,–,8.91 µM (active)
CN(C)c1ccc(NC(=O)c2cn(-c3ccccc3)nn2)cn1,-6.95% [at 34.4 µM] (inactive),–
COc1ccc(Cl)cc1NC(=O)c1nn(-c2ccc(C)cc2)c(=O)n(C)c1=O,2.29% [at 34.4 µM] (inactive),–
CCOc1ccc(-c2nc3scc(-c4ccc(OC)cc4)c3c(=O)[nH]2)cc1OC,-18.5% [at 34.4 µM] (inactive),–
COc1cccc2cc(C(=O)Nc3ccc(F)c(F)c3)c(=O)oc12,-13.9% [at 34.4 µM] (inactive),–
Cc1ccc(OCCCn2c(CCN)nc3ccccc32)cc1,31.3% (inactive),–
Cc1ncccc1NC(=O)c1cccs1,-2.56% (inactive),–
O=C(Nc1cccc(S(=O)(=O)N2CCOCC2)c1)c1ccc(CN2CCc3ccccc3C2)cc1,–,3.98 µM (active)
CC(NC(=O)c1ccco1)c1nc(-c2ccccc2)no1 (stereo not given),-45.8% [at 34.4 µM] (inactive),–
Cc1ccc(CNc2ncnc3c2oc2ccccc23)cc1,-1.39% (inactive),–
COc1ccc(C2CC(=O)Nc3nc(N4CCCCC4)sc32)c(OC)c1 (stereo not given),-5.83% (inactive),–
COc1ccc(-c2ccncc2)cc1OC,-17.3% (inactive),–
O=C(c1cccc(F)c1)N1CCCC2(CCN(C(c3ccccc3)c3ccccc3)C2)C1 (stereo not given),-79.3% (inactive),–
O=C(Nc1nnc(-c2ccccn2)o1)c1ccc(Cl)cc1Cl,–,12.7 µM (active)
O=C(CSc1nc2ccccc2c(=O)[nH]1)Nc1nc(-c2ccc(Br)cc2)cs1,-14.1% (inactive),–
CCn1c(=O)cc(OCC(=O)N2CCN(c3cccc(Cl)c3)CC2)c2ccccc21,-10.8% (inactive),–
O=C(Nc1nnc(C(F)(F)F)s1)c1ccc(Cl)cc1,-7.53% (inactive),–
CS(=O)Cc1cccc(C(=O)Nc2cccc3cccnc23)c1 (stereo not given),-12% [at 34.4 µM] (inactive),–

SMILES,"activity change, negative = inhibition",Potency
O=C(c1cccs1)c1no[n+]([O-])c1C(=O)c1cccs1,–,1.59 µM (active)
O=C(NC1CCCN(Cc2ccccc2)C1)c1ccc(-c2cccc([N+](=O)[O-])c2)o1 (stereo not given),–,14.1 µM (active)
O=C(CSc1n[nH]c2nc3ccccc3n12)Nc1cc(C(F)(F)F)ccc1Cl,–,15.8 µM (active)
CN1CCN(c2ccc3ncc(Nc4ccc(Cl)c(C(F)(F)F)c4)n3n2)CC1,–,28.2 µM (active)
O=C(Nc1ccccc1C(=O)Nc1cccc(C(F)(F)F)c1)c1cccc([N+](=O)[O-])c1,–,3.55 µM (active)
Cc1ccc(-c2ccccc2)n1-c1ccccc1C(=O)O,–,15.9 µM (active)
CCN(CC)S(=O)(=O)c1cccc(NC(=O)CNc2cccc(S(=O)(=O)N3CCOCC3)c2)c1,–,10 µM (active)
O=S(=O)(Nc1ccccc1F)c1cccc(NC(=S)NCCN2CCOCC2)c1,-5.69% (inactive),–
Cc1ccccc1C(=O)n1ccc2cc(-c3cccc(NC(=O)Cc4ccccc4)n3)cnc21,-20.7% (inactive),–
CCN(CC)C(=O)c1ccc(Nc2ncnc3sc(C)c(C)c23)cc1,–,6.31 µM (active)
CC(C)c1ccc(-c2cc(-c3nn(-c4nc(C(=O)O)cs4)c(CC4CC4)c3Cc3ccc(S(N)(=O)=O)cc3)ccc2F)cc1,–,1.12 µM (active)
O=Cc1ccc(Sc2ccccn2)o1,3.67% (inactive),–
COc1ccc(-c2cc(C(=O)Nc3sc4c(c3C(N)=O)CCCC4)no2)cc1,0% [at 34.4 µM] (inactive),–
COc1cc(O)c(C(CC(=O)N2CC(C)CC(C)C2)c2ccc(NC(C)=O)cc2)c(OC)c1 (stereo not given),–,31.6 µM (active)
O=C1c2ccccc2-c2nnc(-c3ccccc3Cl)cc21,-13.3% (inactive),–
Cc1ccc(NC(=O)c2cc(-c3cccs3)on2)cc1C,-52.3% [at 34.4 µM] (inactive),–
COc1ccccc1CNc1ccc(N2CCCCC2)cc1,–,2.52 µM (active)
Cc1nc(SCCc2nc3ccccc3[nH]2)c2oc3ccccc3c2n1,-27.6% (inactive),–
Cc1cccc(C)c1Nc1c(-c2ccccn2)nc2ccc(Cl)cn12,-2.05% (inactive),–
CS(=O)(=O)c1nc(-c2ccc(Br)cc2)cs1,-2.71% (inactive),–
